Unmarked numbers belong to inactive results.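 The calls were made as follows: active = AUC reduced over 20% with Padj below 0.05 in at least 2 of 3 replicates; inactive = otherwise.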
What was measured:
Test in all cases: growth AUC relative to DMSO control (median of replicates) (fraction); higher = more growth (less inhibition), active = hit call of the paper
Settings in all cases: 20 µM; 24 h
Akkermansia muciniphila = system: Akkermansia muciniphila
How it was run: (§1)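 OD600 was recorded every hour for 24 h in anaerobic monocultures of gut bacteria kept at 37 °C in mGAM, seeded at OD600 0.05 and given 20 µM compound in 1% DMSO. The area under each growth curve was scaled to the plate median of solvent-only wells, or to row and column medians for the industrial chemical plate. Before this step, the minimum OD was set to 0. Reported values are medians of three biological replicates run on separate days.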

Bacteroides caccae = system: Bacteroides caccae
How it was run: as §1

Bacteroides clarus = system: Bacteroides clarus
How it was run: as §1

Bacteroides dorei = system: Bacteroides dorei
How it was run: as §1

Bacteroides stercoris = system: Bacteroides stercoris
How it was run: as §1

[1] = system: Bacteroides thetaiotaomicron
How it was run: as §1

Bacteroides uniformis = system: Bacteroides uniformis
How it was run: as §1

[2] = system: Bifidobacterium longum subsp. longum
How it was run: as §1

Clostridium difficile = system: Clostridium difficile
How it was run: as §1

Collinsella aerofaciens = system: Collinsella aerofaciens
How it was run: as §1

Compound	growth AUC (Akkermansia muciniphila)	growth AUC (Bacteroides caccae)	growth AUC (Bacteroides clarus)	growth AUC (Bacteroides dorei)	growth AUC (Bacteroides stercoris)	growth AUC [1]	growth AUC (Bacteroides uniformis)	growth AUC [2]	growth AUC (Clostridium difficile)	growth AUC (Collinsella aerofaciens)
CCOC(=O)C(C)Oc1ccc(Oc2nc3ccc(Cl)cc3o2)cc1 (racemic)	1.1	0.973	0.96	0.94	0.898	0.971	0.981	0.989	1.01	0.947
C=CCOC(Cn1ccnc1)c1ccc(Cl)cc1Cl (stereo not given)	0.972	0.944	0.96	0.959	1.12	0.983	0.941	1.05	0.926	0.873
Cc1c(C(=O)c2c[nH]n(C)c2=O)ccc(S(C)(=O)=O)c1C1=NOCC1	0.937	1.03	0.983	0.989	0.895	1	1.01	1.13	1	0.976
c1ccc2c(c1)-c1cccc3c1c-2cc1ccccc13	0.981	1.05	1.03	1.04	1.08	1.02	1.03	1.06	1.02	1.01
COc1cc(OC)c(Cl)cc1N	0.954	0.994	0.995	1.02	1.09	1.01	1.01	0.912	1.01	1.03
Nc1nc2ccccc2[nH]1	1.06	0.96	1.01	0.911	1.01	1.02	0.94	1.03	0.973	0.943
Clc1ccc(C(c2ccccc2Cl)C(Cl)Cl)cc1 (stereo not given)	1.21	1.01	0.936	0.976	0.856	0.988	0.943	1.03	1	0.847
FC(F)(F)c1cccc(C(c2ccccc2)(c2ccccc2)n2cncn2)c1	0.852	0.02 (active)	0.93	0.92	0.892	0.869	0.877	0.948	1.04	0.924
O.O=C(Nc1ccc(Cl)c(Cl)c1)Nc1cc(Cl)ccc1Oc1ccc(Cl)cc1S(=O)(=O)[O-].[Na+]	1.16	0.906	0.22 (active)	0.908	0.0107 (active)	0.329 (active)	0.00911 (active)	0.912	0.829	0.619 (active)
Br[C@@H]1CC[C@@H](Br)[C@@H](Br)CC[C@H](Br)[C@H](Br)CC[C@H]1Br	1.04	0.941	1	0.985	1	0.978	0.977	0.979	1	0.815
COC(=O)c1ccc(CNS(C)(=O)=O)cc1S(=O)(=O)NC(=O)Nc1nc(OC)cc(OC)n1	0.864	0.988	1.02	1.01	0.871	0.991	1.01	0.917	1.02	1.01
CCC(C)c1cc([N+](=O)[O-])cc([N+](=O)[O-])c1OC(=O)OC(C)C (stereo not given)	1.05	0.909	0.81	0.892	0.294 (active)	0.875	0.881	0.959	0.945	0.915
COc1c(Cl)ccc(Cl)c1C(=O)O	0.878	0.997	0.975	1.01	0.961	1	0.947	0.926	1.01	1.04
CCCCOCCOC(=O)COc1ccc(Cl)cc1Cl	1.09	0.966	0.991	0.867	0.952	0.98	0.93	0.984	0.993	0.96
CCOC(=O)Cc1[nH]nc2ccc(Cl)cc12	0.921	1.01	1.01	0.996	1.15	1.01	1.01	0.989	1	0.969
O=C(Nc1ccc(O)cc1-c1ccc(Cl)cc1)c1cccnc1Cl	0.889	1.02	0.976	1.03	0.964	1.01	1	1.01	1.03	1.02
N#Cc1ccccc1NC(=O)c1snc(Cl)c1Cl	1.07	0.956	0.982	1.01	1.15	1	0.974	0.9	0.944	1.05
CN(C)C(=O)Nc1ccc(Oc2ccc(Cl)cc2)cc1	0.943	0.863	0.948	0.871	0.819	0.92	1.02	0.991	0.96	0.924
O=S(=O)(Oc1ccc(Cl)cc1)c1ccccc1	0.785	0.959	0.967	0.941	0.874	0.964	0.972	1.01	1	0.978
C#CCN(C)c1c(C#N)cnn1-c1nn2c(c1Cl)CCCC2	0.903	0.935	0.931	0.987	0.851	0.933	0.914	0.995	1	1.02
CC(C)(C)Nc1nc(N)nc(Cl)n1	1.06	0.991	0.997	0.993	0.991	0.979	0.962	0.982	0.997	0.998
Oc1ccccc1	1.08	0.963	0.991	1.03	0.992	0.997	1.03	0.998	1.02	1
CCCCOC(=O)COc1ccc(Cl)cc1Cl	1.06	0.975	1.02	0.996	1.09	0.987	1.02	0.965	0.999	0.957
CC(=O)Nc1cc(NS(=O)(=O)C(F)(F)F)c(C)cc1C	0.856	1.04	0.973	1.02	0.886	1.01	1.02	0.92	1.08	1.06
CC(C)c1ccccc1	0.937	1.02	1.01	1.02	1.02	0.999	0.999	0.947	1.02	1.02
NC(=O)Cc1cccc2ccccc12	1.01	1	1.03	0.988	1.15	1.03	1.01	0.977	1.01	0.981
O=C(Oc1ccccc1)n1c(C(F)(F)F)nc2cc(Cl)c(Cl)cc21	0.177 (active)	0.215 (active)	0.121 (active)	0.236 (active)	0.0063 (active)	0.0816 (active)	0.0127 (active)	0.891	0.561 (active)	0.958
CC(C)NS(=O)(=O)NC(=O)c1cc(NC(N)=O)c(F)cc1Cl	1.06	1	0.988	0.959	0.991	0.808	1.02	1.02	1.06	0.981

From the supplement of paper PMC12669032
